Results as given in PubChem BioAssay.
Records with an inconclusive call do not appear. Calls of active or inactive are those of the source. Unless noted, how the calls were made is not given here.

What was measured:
[1] = modulation of C. elegans fzo-1 (AID 1259413);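 further: fzo-1 mutant C. elegans worms in liquid wells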; settings: C. elegans fzo-1 modulator screen, mean read-out; stronger effect = higher value
[2] = differential killing of epithelial or mesenchymal cells, primary screen, imaging, PC-3E GFP, TEM4-18 mCherry, co-culture (AID 1345086;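 active means compounds killing one labelled cell type while sparing the other, by normalised counts and ratio limits, not self-fluorescent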;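 on all read-outs here: cells exposed to compound for 72 h before imaging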;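 on red/green cell ratio (normalised): normalised mesenchymal count divided by normalised epithelial count so high means epithelial killing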); settings: imaging cell counts, at 1 µM; for red/green cell ratio (normalised): actives lie on both sides, counts scaled to control wells, 1 = unselective
[3] = system: Aerobactin synthetase IucA (Klebsiella pneumoniae); assay: IucA aerobactin synthetase inhibitors, biochemical, Tocris library, absorbance (AID 1345561); settings: purified IucA enzyme assay, absorbance (OD) read-out; stronger effect = lower value;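 tested at 8 µM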;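 further: 100% = enzyme without compound and 0% = no enzyme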
[4] = growth inhibition of DIPG glioma cells, dose response, cell-based, SU-DIPG-XVII, MIPE5.0, CellTiter-Glo, qHTS (AID 1347060; cut-off not given, nearly all actives have AC50 up to about 26 µM;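 on AC50: cells exposed to compound for 48 hours before viability readout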); settings: SU-DIPG-XVII viability, CellTiter-Glo ATP luminescence
[5] = growth inhibition of DIPG glioma cells, dose response, cell-based, SU-DIPG-XIII, MIPE4.0, CellTiter-Glo, qHTS (AID 1347061; cut-off not given, nearly all actives have AC50 up to about 37 µM;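 further: cells exposed to compound for 48 hours before readout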); settings: SU-DIPG-XIII viability, CellTiter-Glo ATP luminescence
[6] = growth inhibition of DIPG glioma cells, dose response, cell-based, JHH-DIPG-1, MIPE4.0, CellTiter-Glo, qHTS (AID 1347062; cut-off not given, nearly all actives have AC50 up to about 27 µM;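 on AC50: cells exposed to compound for two days before readout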); settings: JHH-DIPG-1 viability, CellTiter-Glo ATP luminescence
[7] = growth inhibition of DIPG glioma cells, dose response, cell-based, SU-DIPG-IV, MIPE4.0, CellTiter-Glo, qHTS (AID 1347063; cut-off not given, nearly all actives have AC50 up to about 30 µM;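 further: compound exposure lasted 48 hours before the viability readout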); settings: SU-DIPG-IV viability, CellTiter-Glo ATP luminescence
[8] = growth inhibition of DIPG glioma cells, dose response, cell-based, SU-DIPG-XIII, MIPE5.0, CellTiter-Glo, qHTS (AID 1347064; cut-off not given, nearly all actives have AC50 up to about 23 µM); settings: SU-DIPG-XIII viability, CellTiter-Glo ATP luminescence
[9] = measured here: epithelial PC-3E GFP cell survival
[10] = measured here: mesenchymal TEM4-18 mCherry cell survival

Compound	mean signal [1]	red/green cell ratio (normalised) [2]	normalised cell number [2, 9]	normalised cell number [2, 10]	remaining activity [3]	outcome [4]	outcome [5]	outcome [6]	outcome [7]	outcome [8]	AC50 [4]	AC50 [5]	AC50 [6]	AC50 [7]
O=C(O)/C=C/c1ccc(Cn2ccnc2)cc1	275 (inactive)	1.06 (inactive)	1	1.05	107% (inactive)	inactive	inactive	inactive	inactive	inactive	–	–	–	–
Cc1cnc(NC(=O)C2=C(O)c3ccccc3S(=O)(=O)N2C)s1	257 (inactive)	0.91 (inactive)	1.16	1.05	–	inactive	–	inactive	inactive	inactive	–	–	–	–
O=C(NCCO[N+](=O)[O-])c1cccnc1	264 (inactive)	0.94 (inactive)	1.18	1.11	106% (inactive)	inactive	inactive	–	inactive	–	–	–	–	–
COc1ccc(CC2c3cc(OC)c(OC)cc3CC[N+]2(C)CCC(=O)OCCCCCOC(=O)CC[N+]2(C)CCc3cc(OC)c(OC)cc3C2Cc2ccc(OC)c(OC)c2)cc1OC (stereo not given)	250 (inactive)	0.8 (inactive)	1.18	0.94	–	inactive	inactive	inactive	inactive	–	–	–	–	–
CCCN[C@H]1CCc2nc(N)sc2C1	239 (inactive)	0.69 (inactive)	1.3	0.89	–	inactive	inactive	inactive	–	inactive	–	–	–	–
COc1cc2nc(N3CCN(C(=O)C4CCCO4)CC3)nc(N)c2cc1OC (stereo not given)	236 (inactive)	0.95 (inactive)	0.99	0.94	115% (inactive)	–	inactive	inactive	inactive	–	–	–	–	–
CNNCc1ccc(C(=O)NC(C)C)cc1	227 (inactive)	1.09 (inactive)	0.95	1.03	–	inactive	inactive	inactive	–	inactive	–	–	–	–
CN1CCC(=C2c3ccccc3CC(=O)c3sccc32)CC1	231 (inactive)	0.94 (inactive)	1.17	1.1	118% (inactive)	inactive	–	inactive	–	–	–	–	–	–
Cc1[nH]c(=O)c(C#N)cc1-c1ccncc1	234 (inactive)	1.2 (inactive)	1.05	1.26	–	inactive	–	–	–	–	–	–	–	–
Clc1ccccc1C(c1ccccc1)(c1ccccc1)n1ccnc1	209 (inactive)	1.09 (inactive)	1.31	1.43	–	–	inactive	inactive	inactive	–	23.5 µM (active)	–	–	–
CN1CCC(=C2c3ccccc3CCc3sccc32)CC1	277 (inactive)	0.85 (inactive)	1.11	0.94	–	inactive	–	–	–	–	–	16.6 µM (active)	–	–
CNS(=O)(=O)Cc1ccc2[nH]cc(CCN(C)C)c2c1	224 (inactive)	1.17 (inactive)	1.07	1.25	127% (inactive)	–	inactive	inactive	inactive	–	–	–	–	–
COCCCC/C(=N\OCCN)c1ccc(C(F)(F)F)cc1	245 (inactive)	0.92 (inactive)	1.1	1.01	125% (inactive)	–	–	inactive	inactive	–	–	–	–	–
Oc1ccc(C2CNCCc3c2cc(O)c(O)c3Cl)cc1 (stereo not given)	286 (inactive)	1.06 (inactive)	1.1	1.17	110% (inactive)	inactive	inactive	inactive	–	inactive	–	–	–	–
Nc1nc2c(ncn2COC(CO)CO)c(=O)[nH]1	268 (inactive)	1.03 (inactive)	1.04	1.07	–	inactive	–	–	–	–	–	–	16.6 µM (active)	20.9 µM (active)
CC[C@@]1(O)C(=O)OCc2c1cc1n(c2=O)Cc2cc3c(CN(C)C)c(O)ccc3nc2-1	251 (inactive)	1.81 (inactive)	0.19	0.34	–	–	–	–	–	–	0.0525 µM (active)	–	8.33 µM (active)	0.332 µM (active)
CCC1=C(C)CN(C(=O)NCCc2ccc(S(=O)(=O)NC(=O)NC3CCC(C)CC3)cc2)C1=O (stereo not given)	255 (inactive)	0.86 (inactive)	1.22	1.05	90.7% (inactive)	inactive	inactive	inactive	inactive	inactive	–	–	–	–
Nc1nnc(-c2cccc(Cl)c2Cl)c(N)n1	281 (inactive)	0.86 (inactive)	1.05	0.91	–	inactive	inactive	–	–	inactive	–	–	–	–
COc1ccc2nc(S(=O)Cc3ncc(C)c(OC)c3C)[nH]c2c1 (stereo not given)	241 (inactive)	0.98 (inactive)	0.98	0.96	103% (inactive)	inactive	–	inactive	inactive	inactive	–	–	–	–
CCOC(=O)c1ncn2c1CN(C)C(=O)c1cc(F)ccc1-2	276 (inactive)	0.89 (inactive)	0.95	0.84	110% (inactive)	inactive	inactive	–	inactive	–	–	–	–	–
COc1ccccc1OCC(O)CN1CCN(CC(=O)Nc2c(C)cccc2C)CC1 (stereo not given)	263 (inactive)	0.78 (inactive)	1.24	0.96	–	inactive	inactive	inactive	inactive	inactive	–	–	–	–
